Data published in PubChem BioAssay (NCI).
The panel holds about 79,000 compounds, 15% with a hit somewhere; the sample as a whole holds those more often. Values without a mark were called inactive. Activity calls are given as the source filed them. No stated cut-off is given here; in the data, active means growth inhibition above about 70%; inactive means the rest.

Assay: NCI Yeast Anticancer Drug Screen. Data for the wt2 strain (AID 169);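 further: 0% = growth of vehicle-treated yeast cultures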
Details: S. cerevisiae wt2 strain growth inhibition; at 100.0 µM; active compounds read high
In short: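 Compound exposure of yeast; growth compared with vehicle controls; inhibition reported.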

**Q.** Which growth inhibition does the source give for CC(Br)C(=O)c1ccc2cc(Br)c3ccccc3c2c1 (stereo not given) here?
**A.** Its growth inhibition is 4%.

**Q.** Which growth inhibition does the source give for O=C(Nc1ccccc1)OCCc1ccc(Cl)c(Cl)c1 here?
**A.** The growth inhibition was 8%.

**Q.** For O=Cc1cccc2ccc3ccccc3c12, which growth inhibition is on record?
**A.** The growth inhibition was 80% (active).

**Q.** With CC1(Cl)CC(O)C2(CC1Br)C1(C)OC1C1OC1(Br)C2(C)C (stereo not given) as the compound, how does the growth inhibition read?
**A.** Its growth inhibition is 98% (active).

**Q.** With Cc1cc(O)cc(O)c1N=Nc1ccc([N+](=O)[O-])cc1 as the compound, how does the growth inhibition read?
**A.** Its growth inhibition is 45%.

**Q.** For CCCCCCCCCCCCCC[N+](C)(CC(=O)[O-])Cc1ccccc1 (stereo not given), which growth inhibition is on record?
**A.** The growth inhibition was 99% (active).

**Q.** With CC1=NN(c2cccc(Cl)c2)C(=O)C1 as the compound, how does the growth inhibition read?
**A.** Its growth inhibition is 51%.

**Q.** For CC(=O)OCc1ccc(O)c(C=O)c1, which growth inhibition is on record?
**A.** Its growth inhibition is 32%.

**Q.** For Cc1ccc2ccc3cccc4ccc1c2c34, which growth inhibition is on record?
**A.** The growth inhibition was 18%.

**Q.** Which growth inhibition does the source give for Cc1nc(-[n+]2nc(-c3ccncc3)nn2-c2ccccc2)sc1C here?
**A.** The growth inhibition was 72% (active).

**Q.** Which growth inhibition does the source give for C(CCSC1=NCCN1)CSC1=NCCN1 (tested in a mixture with another compound) here?
**A.** The growth inhibition was 99% (active).

**Q.** With CCCCCCCCCCC(=O)Cl as the compound, how does the growth inhibition read?
**A.** Its growth inhibition is 82% (active).

**Q.** With COC1C=COC2(C)Oc3c(C)c(O)c4c(c3C2=O)/C(=N/C2CCC(O)OC2C)C=C(NC(=O)/C(C)=C\C(=O)C2CC2C(O)C(C)C(O)C(C)C(OC(C)=O)C1C)C4=O (stereo not given) as the compound, how does the growth inhibition read?
**A.** Its growth inhibition is 94% (active).

**Q.** Which growth inhibition does the source give for O=C1CSC(/C=C/c2ccccc2)N1c1ccc(-c2ccc(-n3c(-c4ccccc4)nc4ccccc4c3=O)cc2)cc1 (stereo not given) here?
**A.** Its growth inhibition is 62%.

**Q.** For Brc1ccc(-c2cc3c(cc2C2SCCS2)OCO3)cc1, which growth inhibition is on record?
**A.** The growth inhibition was 43%.

**Q.** Which growth inhibition does the source give for Oc1ccc2ccccc2c1C(c1ccc(Cl)cc1)c1c(O)ccc2ccccc12 here?
**A.** Its growth inhibition is 80% (active).

Assay: NCI Yeast Anticancer Drug Screen. Data for the mlh1 strain (AID 171);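 further: 0% = growth of vehicle-treated control cultures of the same strain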
Details: S. cerevisiae mlh1 strain growth inhibition; at 1.2 µM; active compounds read high
In short: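 Compounds are applied to a genetically altered yeast strain, and its growth is compared with that of vehicle-treated cultures to give percent inhibition.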

**Q.** Which growth inhibition does the source give for CN(C)C[C@H]1CC[C@@H](CN(C)C)C1=O here?
**A.** The growth inhibition was 18%.

**Q.** With COC(=O)CCNc1c2ccccc2nc2cccc([N+](=O)[O-])c12 as the compound, how does the growth inhibition read?
**A.** The growth inhibition was 84% (active).

**Q.** With CC(/C=C/c1ccc2c(c1)OCO2)[N+](=O)[O-] (stereo not given) as the compound, how does the growth inhibition read?
**A.** The growth inhibition was -2%.

**Q.** Which growth inhibition does the source give for CCOC(=O)c1cnc2c(C(F)(F)F)cccc2c1N=[N+]=[N-] here?
**A.** The growth inhibition was -1%.

**Q.** Which growth inhibition does the source give for CCCCCCCCNC(=O)C1=C(C)NC(C)=C(C(=O)NCCCCCCCC)C1 here?
**A.** Its growth inhibition is 0%.

**Q.** For Nc1ccccc1CC(O)C(=O)O (stereo not given), which growth inhibition is on record?
**A.** Its growth inhibition is 2%.

**Q.** For CN(C)c1ccc(Sc2ccc3nc(N)nc(N)c3c2)cc1, which growth inhibition is on record?
**A.** The growth inhibition was -4%.

**Q.** Which growth inhibition does the source give for CC(C)C1=CCC2C(=C1)CCC1C(C)(C(=O)O)CCCC21C (stereo not given) (tested in a mixture with another compound) here?
**A.** The growth inhibition was 12%.

**Q.** With CSC(=S)Nc1cc(C)ccn1 as the compound, how does the growth inhibition read?
**A.** Its growth inhibition is 0%.

**Q.** Which growth inhibition does the source give for CC(C)c1cc(C(C)C)c(O)c(C([O-])[O-])c1.CC(C)c1cc(C(C)C)c(O)c(C([O-])[O-])c1.CC(C)c1cc(C(C)C)c(O)c(C([OH2+])[OH2+])c1.CC(C)c1cc(C(C)C)c(O)c(C([OH2+])[OH2+])c1.[Cu+2].[Cu+2].[OH3+].[OH3+] here?
**A.** The growth inhibition was 2%.

**Q.** Which growth inhibition does the source give for Cc1cc(I)ccc1N here?
**A.** The growth inhibition was 25%.

**Q.** With O=Cc1cccc2ccc3ccccc3c12 as the compound, how does the growth inhibition read?
**A.** The growth inhibition was 5%.

**Q.** Which growth inhibition does the source give for O=[N+]([O-])CC(SCc1ccccc1)c1ccc2c(c1)OCO2 (stereo not given) here?
**A.** Its growth inhibition is 17%.

**Q.** With CCCCCCCCCCCCCC[N+](C)(CC(=O)[O-])Cc1ccccc1 (stereo not given) as the compound, how does the growth inhibition read?
**A.** Its growth inhibition is 2%.

**Q.** For CC1=NN(c2cccc(Cl)c2)C(=O)C1, which growth inhibition is on record?
**A.** The growth inhibition was -13%.

**Q.** With CC(=O)OCc1ccc(O)c(C=O)c1 as the compound, how does the growth inhibition read?
**A.** The growth inhibition was 0%.

**Q.** Which growth inhibition does the source give for Cc1nc(-[n+]2nc(-c3ccncc3)nn2-c2ccccc2)sc1C here?
**A.** The growth inhibition was -2%.

**Q.** Which growth inhibition does the source give for C(CCSC1=NCCN1)CSC1=NCCN1 (tested in a mixture with another compound) here?
**A.** The growth inhibition was 5%.

**Q.** With S=c1[nH]nc(Nc2ccc(Cl)cc2)s1 as the compound, how does the growth inhibition read?
**A.** Its growth inhibition is -7%.

**Q.** For Brc1ccc(-c2cc3c(cc2C2SCCS2)OCO3)cc1, which growth inhibition is on record?
**A.** Its growth inhibition is -24%.

**Q.** For C[CH2][Sn]([CH2]C)([O]C(=O)C(OC(C)=O)c1ccccc1)[O]C(=O)C(OC(C)=O)c1ccccc1 (stereo not given), which growth inhibition is on record?
**A.** The growth inhibition was 1%.

**Q.** For Cc1ccc2ccc(O)cc2c1, which growth inhibition is on record?
**A.** Its growth inhibition is -9%.

Same assay, conditions: S. cerevisiae mlh1 strain growth inhibition; at 3.7 µM; active compounds read high

**Q.** With CN(C)C[C@H]1CC[C@@H](CN(C)C)C1=O as the compound, how does the growth inhibition read?
**A.** Its growth inhibition is 32%.

**Q.** With COC(=O)CCNc1c2ccccc2nc2cccc([N+](=O)[O-])c12 as the compound, how does the growth inhibition read?
**A.** The growth inhibition was 91% (active).

**Q.** Which growth inhibition does the source give for CC(/C=C/c1ccc2c(c1)OCO2)[N+](=O)[O-] (stereo not given) here?
**A.** The growth inhibition was 64%.

**Q.** With CCOC(=O)c1cnc2c(C(F)(F)F)cccc2c1N=[N+]=[N-] as the compound, how does the growth inhibition read?
**A.** The growth inhibition was 0%.

**Q.** For CCCCCCCCNC(=O)C1=C(C)NC(C)=C(C(=O)NCCCCCCCC)C1, which growth inhibition is on record?
**A.** The growth inhibition was 2%.

**Q.** Which growth inhibition does the source give for Nc1ccccc1CC(O)C(=O)O (stereo not given) here?
**A.** The growth inhibition was 4%.

**Q.** For CN(C)c1ccc(Sc2ccc3nc(N)nc(N)c3c2)cc1, which growth inhibition is on record?
**A.** The growth inhibition was -8%.

**Q.** With CC(C)C1=CCC2C(=C1)CCC1C(C)(C(=O)O)CCCC21C (stereo not given) (tested in a mixture with another compound) as the compound, how does the growth inhibition read?
**A.** The growth inhibition was 11%.

**Q.** For CSC(=S)Nc1cc(C)ccn1, which growth inhibition is on record?
**A.** Its growth inhibition is -4%.

**Q.** Which growth inhibition does the source give for CC(C)c1cc(C(C)C)c(O)c(C([O-])[O-])c1.CC(C)c1cc(C(C)C)c(O)c(C([O-])[O-])c1.CC(C)c1cc(C(C)C)c(O)c(C([OH2+])[OH2+])c1.CC(C)c1cc(C(C)C)c(O)c(C([OH2+])[OH2+])c1.[Cu+2].[Cu+2].[OH3+].[OH3+] here?
**A.** Its growth inhibition is 15%.

**Q.** For Cc1cc(I)ccc1N, which growth inhibition is on record?
**A.** Its growth inhibition is 13%.

**Q.** For O=Cc1cccc2ccc3ccccc3c12, which growth inhibition is on record?
**A.** The growth inhibition was -5%.

**Q.** For O=[N+]([O-])CC(SCc1ccccc1)c1ccc2c(c1)OCO2 (stereo not given), which growth inhibition is on record?
**A.** Its growth inhibition is 48%.

**Q.** Which growth inhibition does the source give for CCCCCCCCCCCCCC[N+](C)(CC(=O)[O-])Cc1ccccc1 (stereo not given) here?
**A.** Its growth inhibition is 31%.

**Q.** With CC1=NN(c2cccc(Cl)c2)C(=O)C1 as the compound, how does the growth inhibition read?
**A.** Its growth inhibition is -20%.

**Q.** Which growth inhibition does the source give for CC(=O)OCc1ccc(O)c(C=O)c1 here?
**A.** The growth inhibition was -7%.

**Q.** Which growth inhibition does the source give for Cc1nc(-[n+]2nc(-c3ccncc3)nn2-c2ccccc2)sc1C here?
**A.** Its growth inhibition is -5%.

**Q.** For C(CCSC1=NCCN1)CSC1=NCCN1 (tested in a mixture with another compound), which growth inhibition is on record?
**A.** The growth inhibition was 20%.

**Q.** Which growth inhibition does the source give for S=c1[nH]nc(Nc2ccc(Cl)cc2)s1 here?
**A.** The growth inhibition was -2%.

**Q.** Which growth inhibition does the source give for Brc1ccc(-c2cc3c(cc2C2SCCS2)OCO3)cc1 here?
**A.** Its growth inhibition is -23%.

**Q.** For C[CH2][Sn]([CH2]C)([O]C(=O)C(OC(C)=O)c1ccccc1)[O]C(=O)C(OC(C)=O)c1ccccc1 (stereo not given), which growth inhibition is on record?
**A.** Its growth inhibition is 0%.

**Q.** With Cc1ccc2ccc(O)cc2c1 as the compound, how does the growth inhibition read?
**A.** The growth inhibition was -19%.
